Most compounds without a hit are left out; they make up all but 9% or so of the library.
ALDH1A1 block = qHTS Assay for Inhibitors of Aldehyde Dehydrogenase 1 (ALDH1A1) | 220,000 compounds, 7.3% hits | AID 1030, 2008 | Potency, µM (titrated, usually from 75.3 µM), for inactives: at the top dose activity, negative = inhibition, actives largely listed as inhibitors | Purified ALDH1A1, NADH fluorescence, propionaldehyde substrate | Aldehyde dehydrogenase 1A1 (Homo sapiens), P00352; active means well fitted inhibition curve with a large enough effect, not every such curve was filed as active; inconclusive means small, poorly fitted or top-dose-only effect, or another doubt; inactive means no such curve, though single readings can be large or run the other way;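 further: plate controls were no enzyme wells and a reference inhibitor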
Target sequence (P00352 whole entry, looked up): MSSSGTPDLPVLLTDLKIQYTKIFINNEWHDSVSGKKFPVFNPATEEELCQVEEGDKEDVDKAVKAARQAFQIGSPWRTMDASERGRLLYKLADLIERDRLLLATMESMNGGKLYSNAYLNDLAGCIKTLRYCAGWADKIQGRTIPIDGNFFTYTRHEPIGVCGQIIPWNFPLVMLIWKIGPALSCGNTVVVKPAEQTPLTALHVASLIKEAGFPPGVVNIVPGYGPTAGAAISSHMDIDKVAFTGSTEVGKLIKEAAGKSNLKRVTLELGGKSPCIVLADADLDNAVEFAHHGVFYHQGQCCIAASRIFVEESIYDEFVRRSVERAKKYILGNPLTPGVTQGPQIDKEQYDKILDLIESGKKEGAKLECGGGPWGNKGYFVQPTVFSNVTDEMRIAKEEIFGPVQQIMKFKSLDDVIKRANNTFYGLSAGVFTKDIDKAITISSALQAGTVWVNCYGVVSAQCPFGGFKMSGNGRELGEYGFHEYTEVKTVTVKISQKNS
HTT aggregate = qHTS Multiplex Assay to Identify Dual Action Probes in a Cell Model of Huntington: Aggregate Formation (GFP) | PC12 HttQ103-GFP aggregates, Acumen cytometry, 40 h | Potency, µM (series often up to 46.1 µM), without a hit: at the top dose activity change, negative = inhibition, usual class: inhibitors | 220,000 compounds, 1.1% hits | AID 1688, 2009; further: on the % scale 0 is the no-effect control and ±100 the full control effect; nearly all actives have a fitted effect of over 60% in size
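PC12/HTTQ103-GFP, ecdysone-inducible; teb 100 nM; cpd qHTS titration; GFP aggregates read on laser cytometer, Ex 488/Em 500-530 nm.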
LMNA splice mod = qHTS Assay for Modulators of Lamin A Splicing; HeLa LMNA splicing GFP/RFP minigene ratio, 48 h; Potency, µM (top dose mostly 46.1 µM), for the others: at the top dose ratio change, negative = inhibition, most hits filed as inhibitors; 200,000 compounds, 0.01% hits; AID 1487, 2009; active means well fitted inhibition curve with a large enough effect in the signal ratio, with a control signal flat, not every such curve was filed as active; inconclusive means small, poorly fitted or top-dose-only effect, or effect the other way, or a change in a side signal; the % refers to the signal ratio; further: on the % scale 0 is the no-effect control and ±100 the full control effect
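S3 HeLa cells stably expressing lamin A-EGFP splicing minigene plus DsRed2, 600 cells/well, 48 h compound exposure at 37C. Laser-scanning cytometry; analysed as GFP (500-530 nm)/RFP (575-640 nm) total intensity ratio; 0.5% DMSO vehicle.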
HTT ATP protect = qHTS Multiplex Assay to Identify Dual Action Probes in a Cell Model of Huntington: Cytoprotection (ATP) | PC12 HTT-Q103 induced, cytoprotection, ATP luminescence, 40 h | 230,000 compounds, 0.14% hits | Potency, µM (titrated, usually from 56.4 µM), for the others: cytoprotection (ATP increase), usual class: activators | AID 1471, 2008; further: % of control where 0% means no effect; nearly all actives have a fitted effect of over 45% in size
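Cells were plated at 1500 per well in phenol red-free DMEM with 5% equine and 5% calf serum. Tebufenozide (100 nM final) and compounds were added, then ATPlite reagent, and luminescence was read.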
HPGD inh = qHTS Assay for Inhibitors of HPGD (15-Hydroxyprostaglandin Dehydrogenase); 150,000 compounds, 4.3% hits; purified HPGD, NADH fluorescence kinetic, PGE2 substrate; Potency, µM, without a hit: at the highest dose activity change, negative = inhibition, hits mostly inhibitors; active means well fitted inhibition curve with a large enough effect, not every such curve was filed as active; inconclusive means small, poorly fitted or top-dose-only effect, or another doubt; inactive means no such curve, though single readings can be large or run the other way; further: on the % scale 0 is the no-effect control and ±100 the full control effect
Target sequence (P15428 whole entry, looked up): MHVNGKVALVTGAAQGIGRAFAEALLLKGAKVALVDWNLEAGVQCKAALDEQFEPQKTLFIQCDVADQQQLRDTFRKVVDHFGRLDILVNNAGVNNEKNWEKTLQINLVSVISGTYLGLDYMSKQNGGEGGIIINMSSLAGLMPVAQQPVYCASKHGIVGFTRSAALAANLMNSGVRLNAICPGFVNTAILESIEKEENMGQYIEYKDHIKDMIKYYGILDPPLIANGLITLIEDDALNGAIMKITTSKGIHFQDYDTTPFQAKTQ
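NADH formation kinetics: reaction with 30 uM PGE2 and 1 mM NAD+ (final), 20 nM enzyme, Tris-HCl pH 8 with Tween 20, after 15 min compound preincubation at room temperature. Fluorescence change, last versus first of five reads.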
Luc counter = Counterscreen for Luciferase (Kinase-Glo TM) Inhibition; Luciferin 4-monooxygenase (Photuris pensylvanica), Q27757; Kinase-Glo luciferase, ATP luminescence, 8 min; Potency, µM (series often up to 38.3 µM), for the others: top-dose activity change, negative = inhibition, most hits filed as inhibitors; 200,000 compounds, 0.28% hits; further: on the % scale 0 is the no-effect control and ±100 the full control effect; nearly all actives have a fitted effect of over 60% in size
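Kinase-Glo luciferase light output from ATP and luciferin was measured with 10 uM ATP, within the enzyme's linear range. Buffer: 50 mM imidazole pH 7.2, 50 mM KCl, 7 mM MgCl2, 0.01% Tween 20, 0.05% BSA; luminescence read after 8 min at ambient temperature.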
Starred values were filed as active, the others as inactive; ? = inconclusive; · = no result given; [ ] = remark or other dose. Unless noted, the call rests on the fitted dose curve; in most records, active means well fitted curve in the direction sought with a large enough effect; inconclusive means small, poorly fitted or top-dose-only effect, or another doubt; inactive means no such curve, though single readings can be large; an effect the other way counts as inactive or inconclusive. Potency means the concentration at half of the fitted maximal effect.

SMILES | ALDH1A1 block | HTT aggregate | LMNA splice mod | HTT ATP protect | HPGD inh | Luc counter
COc1cc(C(=O)NCc2cccc3ccccc23)cc(Cl)c1OC | -15% | -24% | 3% | 6% | 1% | -1%
Cc1ccc(Cn2ccn(Cc3ccccc3C)c(=O)c2=O)cc1 | · | · | 1%[46 µM] | · | · | ·
Cc1cccc(/C(N)=N/OC(=O)c2ccco2)c1 | -3% | 19% | 3% | -6% | ? | ?
CCCNC(=O)N1c2ccccc2Sc2ccccc21 | · | 14%[9.22 µM] | · | 5%[10 µM] | · | ·
CCn1cc(C(=O)Nc2ccc(C(=O)N3CCCC3)cc2)c(=O)c2ccc(C)nc21 | 11% | 20% | 7% | 3% | 4µM* | -4%
Cc1cc(C)c(C#N)c(SCS(=O)Cc2ccccc2)n1 (centres undefined) | 8.9µM* | 10% | ? | -11% | ? | -1%
CCc1nc(SCC(=O)c2ccc(C)c(C)c2)n[nH]1 | ? | 12% | 1% | 15% | ? | 2%
COc1ccc(CNC(=O)C2CSCCS2)cc1 (centres undefined) | ? | 21% | ? | 9% | · | ·
Cc1cc(C)c(O)c(Cc2cccc(Cc3cc(C)cc(C)c3O)c2O)c1 | 1%[13.5 µM] | · | · | -4%[10 µM] | -6% | -4%[7.66 µM]
CCOc1ccc2nc(NC(=O)c3cnccn3)sc2c1 | -14% | 1% | 1% | -14% | · | ·
CCOCC(=O)N1CCN(c2ccc(F)cc2)CC1 | 2.2µM* | 11% | 5% | 0%[0.074 µM] | -6% | -4%
Cc1ccc(-c2csc(NC(=O)c3cccc(S(=O)(=O)N4CCN(C)CC4)c3)n2)cc1 | 2.5µM* | 11% | ? | -8% | -27% | -8%
CN(c1ccc(O)cc1)c1nc(-c2cccs2)cs1 | 7% | 15%[9.22 µM] | 0%[46 µM] | 32%[10 µM] | · | -4%
CC[n+]1c(/C=C2/C=C(C)CC(C)(C)C2)sc2ccc(OC)cc21 | 8.9µM* | ? | ? | -1% | -26% | -9%
O=C(Nc1ccc(N2CCCCC2)cc1)c1ccccn1 | 0% | ? | · | · | · | 7.9µM*
COc1ccc(-c2nnn(CC(=O)c3ccc4c(c3)OCCO4)n2)cc1OC | 28µM* | 9% | ? | -8%[1.9 µM] | -6% | -2%
CC(=O)N1C2(C=CC1(C)C(=O)NCc1ccc(C)o1)CCCCC2 (centres undefined) | 22µM* | · | · | -27% | -10% | -4%
NC(N)=Nc1nc(C2COc3ccccc3O2)cs1 (centres undefined) | 7% | -6% | ? | 40%[10 µM] | -15% | 1%
COCc1[nH]nc2c1C(c1cccc(OC)c1)C(C#N)=C(N)O2 (centres undefined) | 28µM* | -3% | 0% | 13% | -22% | 0%
COC(=O)c1c(-c2cccc(OC)c2)csc1N | 25µM* | 3% | ? | 3%[10 µM] | -19% | 2%
Cc1cc(C)c(NC(=O)CSc2nc3ccc(NC(=O)CSc4nnnn4-c4ccccc4)cc3s2)c(C)c1 | ? | 10µM* | 2% | · | -18% | 2%
COc1ccc(-c2csc3ncn(-c4ccccc4)c(=O)c23)cc1OC | 7.9µM* | -4%[9.22 µM] | · | -10%[10 µM] | · | -2%
Cc1ccc(NC(=O)c2cnc(SCC(=O)Nc3cc(C)on3)n(C)c2=O)cc1 | · | · | 6%[46 µM] | · | · | ·
Cc1cc(C)n2nc(-c3ccsc3-n3c(C)ccc3C)cc2n1 | -9% | 23% | ? | 12% | -10% | 7%
O=S(=O)(/N=C(\Sc1ccc(Cl)cc1)c1ccccc1)c1ccccc1 | -19% | 33% | 16% | 10% | 20µM* | -8%
SMILES | ALDH1A1 block | HTT aggregate | LMNA splice mod | HTT ATP protect | HPGD inh | Luc counter
CCOC(=O)c1c(NC(=O)c2cc(CC(C)C)on2)sc(C(C)=O)c1C | ? | -12% | -9% | 14%[10 µM] | ? | 3%
C=CCSc1nnc(-c2cnn(-c3ccccc3)c2-n2cccc2)n1C | -10% | -11% | 15% | 16% | ? | -3%
COc1cccc(C=Nc2ccc(C)c(F)c2)c1O | 9% | -5% | 7% | · | -9% | -3%
CCN1C(=O)CC(C(=O)Nc2ccc(F)cc2)SC1=Nc1cccc(OC)c1 (centres undefined) | 10µM* | -30% | -30% | -35% | -3% | -1%
CCCCCNC(=O)c1ccc2c(=O)n(CCCOCC)c(=S)[nH]c2c1 | 7% | 7% | · | -49% | · | -3%
Cn1ccc2cc(S(=O)(=O)N3CCN(C(=O)Nc4ccc(F)cc4F)CC3)ccc21 | · | · | 3%[46 µM] | · | · | ·
CN(C1CCCCC1)S(=O)(=O)c1ccc(NC(=S)NC(=O)c2cccs2)cc1 | 22µM* | ? | ? | -36% | -13% | -1%
NC(=O)N1CCC2(CC1)NC(=O)N(c1ccccc1)N2 | 3.5µM* | 23% | 27%[46 µM] | -75% | · | 0%
O=C(COC(=O)c1cc(Br)ccc1Cl)NC1CC1 | 9% | 8% | -6% | 15%[10 µM] | -28% | 2%
CCc1cccc(NC(=O)CSC2=NS(=O)(=O)c3ccccc32)c1 | ? | -11% | 6% | -22% | 22µM* | -2%
COC(=O)c1nnc(-c2ccccc2)c(-c2ccccc2)n1 | ? | 5%[9.22 µM] | 0% | -7% | -20% | 1%
CC1(C)CC(=O)C(C=Nc2ccc(O)cc2)=C(O)C1 | ? | 7% | -6% | -11% | -6% | -9%
CN(C)c1nc(N)nc(CSc2nnnn2C)n1 | 6% | -20% | 2% | -4%[0.074 µM] | -10% | 2%
CCN1CCN(C(=O)NC(c2ccc(C)c(F)c2)C(Cl)Cl)CC1 (centres undefined) | ? | 3% | -1%[46 µM] | -31% | · | -1%
Cc1c(Cl)cccc1Nc1ncccc1C(=O)O | · | 2% | · | -57% | · | ·
Cc1ccc(C)c2[nH]c(=O)c(CN(Cc3ccco3)C(=S)NCC3CCCO3)cc12 (centres undefined) | 20µM* | 18%[9.22 µM] | -10%[46 µM] | 13%[10 µM] | · | -3%
O=C1C=C(Nc2ccccc2C(=O)O)c2ccccc2C1=O | · | -12%[9.22 µM] | · | -1%[10 µM] | · | ·
Cc1ccc2[nH]c(=O)c(CN(Cc3ccccc3)C(=S)NCCCN(C)C)cc2c1 | -5% | 23%[9.22 µM] | ? | 21%[10 µM] | · | 13µM*
